CHX counter: affects cycloheximide protein synthesis inhibition readout, counter-screen | cell reporter, cycloheximide protein synthesis inhibition counterscreen | max response, % | 12% of 300,000 active | AID 2314; in the data active means max response mostly above about 13%, no sharp cut-off; inactive means mostly below about 14%; further: read at 38.3 µM for the half of the compounds with a filed dose; 0% is about no effect
NS1 function inh: blocks influenza NS1 protein function; Potency, µM (doses to about 46.1 µM), for the others: at the top dose activity, positive = more growth; 0.4% of 270,000 active; calls by dose curve; further: potency means the concentration at half of the fitted maximal effect; actives are rising curves; nearly all actives have a fitted effect of over 50% in size
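A cell-based growth assay was used: compounds that relieve NS1-induced slow growth of budding yeast raise OD600. Assay medium was yeast nitrogen base with ammonium sulphate and -URA supplement, pH 6.0, with 2% galactose.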
Giardia FBPA inh: Giardia lamblia aldolase inhibition; A8B2U2; purified Giardia FBPA; Potency, µM (titrated, usually from 59.6 µM), inactives show at the highest dose activity, negative = inhibition, hits mostly inhibitors; AID 2451; 0.71% of 290,000 active; further: potency means the concentration at half of the fitted maximal effect; on the % scale 0 is the no-effect control and ±100 the full control effect; nearly all actives have a fitted effect of over 55% in size
Target sequence (A8B2U2 whole entry, looked up): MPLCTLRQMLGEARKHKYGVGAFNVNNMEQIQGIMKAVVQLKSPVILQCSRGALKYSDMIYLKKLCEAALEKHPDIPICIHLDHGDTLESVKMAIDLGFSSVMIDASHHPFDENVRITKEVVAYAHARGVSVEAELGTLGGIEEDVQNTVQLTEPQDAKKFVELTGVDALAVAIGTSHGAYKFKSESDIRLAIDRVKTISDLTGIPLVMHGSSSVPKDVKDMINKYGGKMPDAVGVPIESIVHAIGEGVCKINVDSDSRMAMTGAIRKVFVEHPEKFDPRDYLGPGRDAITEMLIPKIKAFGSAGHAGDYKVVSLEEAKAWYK
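40 nM FBPA preincubated 10 min at RT with compound (up to 57.5 uM final), then substrate plus GAPDH/TPI/NAD/arsenate coupling and diaphorase/resazurin added. Fluorescence read after 20 min at RT, 525/598 nm.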
Pf growth 48h: P. falciparum growth inhibition at 48 hours (one generation). P. falciparum luciferase growth in erythrocytes, 48 h. Potency, µM (doses to about 28.7 µM), without a hit: top-dose activity change, negative = inhibition, usual class: inhibitors. 5.9% of 310,000 active; further: potency means the concentration at half of the fitted maximal effect; on the % scale 0 is the no-effect control and ±100 the full control effect
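Luminescence readout; reporter = integrated firefly luciferase in P. falciparum. RBC culture at 2% hematocrit, 0.1% parasitemia final, 37 C/5% CO2; decreased signal taken as growth inhibition.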
Pf growth 96h: P. falciparum growth inhibition at 96 hour, primary screen for plastid delayed-death inhibitors; P. falciparum luciferase reporter growth, 96 h; Potency, µM (titrated, usually from 28.7 µM), without a hit: at the top dose activity change, negative = inhibition, usual class: inhibitors; 6.9% of 320,000 active; further: potency means the concentration at half of the fitted maximal effect; on the % scale 0 is the no-effect control and ±100 the full control effect
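Plates of compound plus infected erythrocytes (2% hematocrit, 0.05% parasitemia final) incubate 96 hours, 37 C, 5% CO2. Detection reagent added; reduced luminescence from the parasites' luciferase reporter flags inhibition.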
Shiga inhibitor: blocks Shiga toxin action in Vero cells; Vero cells, Shiga toxin protein synthesis inhibition reporter; inhibition, % at 38.7 µM; 9.2% of 290,000 active; in the data active means inhibition mostly above about 28%, no sharp cut-off; inactive means mostly below about 43%; further: 0% is about no effect
* hit, by the source's call; ? = inconclusive; . = no result shown; [ ] = another dose, or the depositor's remark. Most compounds without a hit are left out; they make up all but 21% or so of the library. Unless noted, the call rests on the fitted dose curve; in most records, active means well fitted curve in the direction sought with a large enough effect; inconclusive means small, poorly fitted or top-dose-only effect, or another doubt; inactive means no such curve, though single readings can be large; an effect the other way counts as inactive or inconclusive.

SMILES	CHX counter	NS1 function inh	Giardia FBPA inh	Pf growth 48h	Pf growth 96h	Shiga inhibitor
COCCNC(=O)c1ccc2c(c1)nc(C)n2-c1cccc(Cl)c1	-3	-5%	-12%	4%	-2%	-16
CCN1CCCC1CN(Cc1cc2ccc(C)cc2[nH]c1=O)C(=S)Nc1cccc(OC)c1 (configuration not stated)	-2	-1%	3%	10µM*	15%	-13
O=C1CC(C(=O)N2CCCc3ccccc32)CN1c1ccc(Cl)cc1 (configuration not stated)	39*	-15%	2%	-8%	?	64
CN(CC(=O)Nc1ccc(F)cc1)c1ccc(S(=O)(=O)N2CCCCC2)cc1[N+](=O)[O-]	-2	24%	-10%	?	?	11
COCCn1c(SCC(=O)Nc2cccc(C)c2)nnc1C(C)C	2	-6%	-1%	15%	0.17µM*	34
Cc1nnc2c(NC3CCCCC3)nc3ccccc3n12	-1	-2%	7%	-17%	-5%	12
Cn1c(=O)cc(C(=O)N/N=C/c2ccc(Cl)cc2)[nH]c1=O	-1	3%	?	24%	43%	7
c1cncc(CNc2ncncc2-c2ccoc2)c1	.	.	-28%	.	.	.
CC(C)c1cc(C(F)(F)F)nc(NNc2nc(C(C)C)cc(C(F)(F)F)n2)n1	.	-1%	.	.	.	.
CS(=O)(=O)N1CCC2(CCCN(Cc3ccccc3)C2)CC1	.	.	6%	.	.	.
COc1cccc(C(=O)Nc2ccc(NC(=O)Cc3ccccc3)cc2)c1	-3	12%	6%	-5%	7%	-9
COCCCNC(=O)COc1cc2c(c3oc(=O)c(C)c(C)c13)CCC(C)(C)O2	-3	1%	-6%	2%[0.00184 µM]	-19%	-18
CN(C)C1=NC[C@H](Cc2ccccc2)N1CCCCc1ccccc1	.	.	.	13µM*	?	.
O=C(Nc1scc(-c2ccccc2)c1C(=O)O)c1ccccc1Cl	10	-36%	-11%	26%	21%	-7
O=C(Nc1ccc([N+](=O)[O-])cn1)c1cc(-c2cccc(Br)c2)nc2ccccc12	-5	10%	-3%	3.7µM*	-2%	-10
O=C(NC(=S)Nc1cccc(NC(=O)c2ccccc2Cl)c1)c1cccs1	15*	11%	-14%	38%	?	10
O=C(CSc1nnnn1Cc1ccccc1)Nc1ccc2c(c1)OCCO2	23*	-9%	8%	21%	4%[5.75 µM]	65
COC(=O)c1ccccc1NC(=O)c1ccccc1SC	2	-5%	-2%	-12%	?	4
Cc1cccc(NC(=O)C2C3CCCCC32)c1 (configuration not stated)	32*	-4%	-4%	-5%	0.19µM*	25*
COc1ccc(Nc2nc(C)cc(C)c2C#N)cc1	-1	8%	-3%	37%	.	-4
O=C(N/C(=C/c1cccs1)C(=O)N1CCOCC1)c1cccs1	-3	4%	4%	-2%	9.3µM*	-12
O=C(OCc1nc2ccccc2s1)c1cccs1	52*	-10%	-10%	108%	4%	92*
O=C(O)CCC(=O)Nc1cccc(-c2nc3ccccc3o2)c1	0	8%	7%	40%	-23%	5
Cc1nc(NC(=O)CC(C)C)sc1-c1csc(Nc2ccc(Cl)cc2Cl)n1	22	?	10%	?	9.3µM*	19
Cc1cccc2c1cnn2C(=O)Nc1ccccc1Cl	35*	1%	0%	238%	-7%	63*
SMILES	CHX counter	NS1 function inh	Giardia FBPA inh	Pf growth 48h	Pf growth 96h	Shiga inhibitor
CC(C)C(NC(=O)c1ccc(C(C)(C)C)cc1)C(=O)NCC1(N(C)C)CCCCC1 (configuration not stated)	-4	3%	12%	-25%	?	-6
COc1ccccc1CNC(=O)CSC1=NCCS1	19*	4%	-8%	31%	6%	28
CCOC(=O)c1cc(NC(=O)Nc2ccccn2)c(C)nc1C	27*	.	1%	42%	55%	37
O=C1OCC2=C1C(c1ccc(F)cc1)c1cc3c(cc1N2)OCCO3 (configuration not stated)	-8	.	-13%	27%	-9%	-13
Cc1nc(C(C)N(C)Cc2nc(-c3ccc4c(c3)OCO4)no2)c(C)s1 (configuration not stated)	51*	-11%	0%	24%	1%	45
C=CCN(CC=C)S(=O)(=O)c1ccc(NC(=S)NC(=O)c2ccc(-c3ccccc3)cc2)cc1	4	0%	-1%	1.5µM*	.	20
COc1cccc(-c2nnc(SCC(=O)Nc3cc(C)on3)o2)c1	25*	-4%	9%	0%	.	54
COc1ccc(NCc2ccc([N+](=O)[O-])s2)c(OC)c1	25*	-28%	?	-11%	?	34*
CC1SC(c2ccc(F)cc2)NC1=O (configuration not stated)	-2	0%	5%	5%	-15%	-7
O=c1c2cc(Br)ccc2nc(-c2ccc(Cl)cc2)n1O	1	10%	8%	0%	0%	-2
O=c1[nH]c(=S)c2[nH]c(=O)n(-c3ccccc3)c2[nH]1	.	2%	.	.	.	.
CC(C)c1nc2c(c(=O)n(C)c(=O)n2C)n1C	-7	-6%	0%	20%	1%	-8
